# PubChem BioAssay AID1159580 (chemical genetic matrix, 2015)
# Among all 5,500 compounds or so, about 2,000 (36%) were called active. Roughly 18% stayed inconclusive and do not appear here. This is one part of the list. A number with no mark means an inactive call. No stated cut-off is given here; in the data, active means normalized growth mostly below about 0.91 (no sharp cut-off); inconclusive means no clear call, values can overlap the other calls; inactive means mostly above about 0.92.
# Test: chemical genetic growth profiling, strain panel (AID 1159580);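 further: tested at 20 µM; growth read once vehicle control cultures reached saturation at 30 °C; 1 = growth at the plate median or of vehicle wells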
# Settings: S. cerevisiae deletion strains, growth OD
# [1] = locus YBR229C, strain ROT2, stronger effect = lower value
# [2] = locus YDL101C, strain DUN1, stronger effect = lower value
# [3] = locus YDL134C, strain PPH21, stronger effect = lower value
# [4] = locus YDR150W, strain NUM1, stronger effect = lower value
# [5] = locus YEL061C, strain CIN8, stronger effect = lower value
# [6] = locus YGR078C, strain PAC10, stronger effect = lower value
# [7] = locus YHR030C, strain SLT2, stronger effect = lower value
# [8] = locus YHR087W, strain rtc3, stronger effect = lower value
# [9] = locus YJR043C, strain POL32, stronger effect = lower value
# [10] = locus YJR075W, strain HOC1, stronger effect = lower value
# [11] = locus YLR039C, strain RIC1, stronger effect = lower value
# [12] = locus YLR058C, strain SHM2 (second series), stronger effect = lower value
# [13] = locus YLR085C, strain ARP6, stronger effect = lower value
# [14] = locus YLR262C, strain YPT6, stronger effect = lower value
# [15] = locus YML094W, strain GIM5, stronger effect = lower value
# [16] = locus YMR219W, strain ESC1, stronger effect = lower value
# [17] = locus YMR263W, strain SAP30, stronger effect = lower value
# [18] = locus YNL153C, strain GIM3, stronger effect = lower value
# [19] = locus YNL298W, strain CLA4 (second series), stronger effect = lower value
# [20] = locus YNL322C, strain KRE1, stronger effect = lower value
# [21] = locus YNR030W, strain Alg12, stronger effect = lower value
# [22] = locus YPL055C, strain LGE1, stronger effect = lower value
# [23] = locus YPL241C, strain CIN2, stronger effect = lower value
# [24] = locus YPR135W, strain CTF4, stronger effect = lower value
smiles,measurement,setting,value
c1ccc(-c2cc3c(ccc4nonc43)nn2)cc1,normalized growth,[1],0.957
same,normalized growth,[2],0.933
same,normalized growth,[3],0.991
same,normalized growth,[4],0.922
same,normalized growth,[5],0.947
same,normalized growth,[6],0.973
same,normalized growth,[7],0.604 (active)
same,normalized growth,[8],0.971
same,normalized growth,[9],0.76 (active)
same,normalized growth,[10],0.97
same,normalized growth,[11],0.96
same,normalized growth,[12],0.977
same,normalized growth,[13],0.878
same,normalized growth,[14],0.988
same,normalized growth,[15],0.935
same,normalized growth,[16],0.981
same,normalized growth,[17],0.923
same,normalized growth,[18],0.955
same,normalized growth,[19],0.945
same,normalized growth,[20],0.988
same,normalized growth,[21],0.905
same,normalized growth,"locus YOL006C, strain TOP1, stronger effect = lower value",0.734
same,normalized growth,[22],0.82 (active)
same,normalized growth,[23],0.89
same,normalized growth,[24],0.764
c1ccc(-c2cc3c(nn2)CCc2nonc2-3)cc1,normalized growth,"locus YAL013W, strain DEP1, stronger effect = lower value",0.979
same,normalized growth,[1],0.984
same,normalized growth,[2],0.992
same,normalized growth,[3],0.985
same,normalized growth,[4],1.01
same,normalized growth,[5],0.985
same,normalized growth,[6],0.992
same,normalized growth,[7],0.784
same,normalized growth,[8],1.01
same,normalized growth,"locus YJL187C, strain SWE1, stronger effect = lower value",0.975
same,normalized growth,[9],0.984
same,normalized growth,[10],0.966
same,normalized growth,[11],1.04
same,normalized growth,[12],0.978
same,normalized growth,[13],0.886
same,normalized growth,[14],1.02
same,normalized growth,[15],1.04
same,normalized growth,[16],0.985
same,normalized growth,[17],0.958
same,normalized growth,[18],0.99
same,normalized growth,[19],0.965
same,normalized growth,[20],0.987
same,normalized growth,[21],0.986
same,normalized growth,[22],1.09
same,normalized growth,[23],0.988
same,normalized growth,[24],0.988
